Calls of active or inactive are those of the source. Unless noted, the rule behind the calls is not given here.

A short description of experiment [1]: HepG2 liver cancer cell viability effects, profiling panel, resazurin fluorescence, 24 h, PK04 Diversity Set (AID 1172). Note: test concentration not given here. As to conditions: higher = more signal. For orientation: Resazurin is reduced to fluorescent resorufin, in cell work by metabolically active cells.
Experiment [2] in a line: basal S. cerevisiae growth modulation, no modifier, primary screen, OD600, strain BY4716, 24 h, basal condition (AID 1173). As to conditions: OD600, 24 h, higher = more signal, called active from +8 up or from −8 down.
Experiment [3] can be described thus: MM1S myeloma cell viability, profiling panel, resazurin fluorescence, basal, 24 h, PK04 Diversity Set (AID 1174).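 Note: MM1S multiple myeloma cell line; test concentration not given here.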 As to conditions: higher = more signal, called active from +8 up or from −8 down.
For experiment [4], the target named is Dihydroorotate dehydrogenase (quinone), mitochondrial (Plasmodium falciparum (isolate 3D7)) (UniProt Q08210). The experiment in a line: PfDHODH enzyme inhibitors, primary screen, biochemical, C-terminal His tag, absorbance 600 nm (AID 1175).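 Note: recombinant parasite enzyme with a five histidine tag at its C terminus; test concentration not given here.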 As to conditions: DCIP absorbance 600 nm, higher = more signal, called active from +8 up or from −8 down.
Dihydroorotate dehydrogenase (quinone), mitochondrial (Plasmodium falciparum (isolate 3D7)), sequence (Q08210 whole entry, looked up): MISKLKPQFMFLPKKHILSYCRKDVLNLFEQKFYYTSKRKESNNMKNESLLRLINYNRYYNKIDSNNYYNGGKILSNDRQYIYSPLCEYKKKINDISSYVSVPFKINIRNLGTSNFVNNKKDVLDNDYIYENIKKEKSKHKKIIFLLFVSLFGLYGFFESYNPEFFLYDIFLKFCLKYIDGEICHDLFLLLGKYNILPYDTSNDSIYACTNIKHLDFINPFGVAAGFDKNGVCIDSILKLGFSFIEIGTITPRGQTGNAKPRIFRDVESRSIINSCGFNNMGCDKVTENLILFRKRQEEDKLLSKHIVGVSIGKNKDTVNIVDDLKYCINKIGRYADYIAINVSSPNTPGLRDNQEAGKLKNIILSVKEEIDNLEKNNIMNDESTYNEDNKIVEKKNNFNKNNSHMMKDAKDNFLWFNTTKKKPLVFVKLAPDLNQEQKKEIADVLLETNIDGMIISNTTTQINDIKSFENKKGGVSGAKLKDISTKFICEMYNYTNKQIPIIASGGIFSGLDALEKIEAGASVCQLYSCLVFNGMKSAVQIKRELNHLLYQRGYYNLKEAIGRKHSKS
The nature of experiment [5]: P. aeruginosa biofilm formation inhibitors, primary screen, strain PAO1, LB-PBS medium, absorbance 600 nm (AID 1176). Note: test concentration not given here. As to conditions: P. aeruginosa PAO1 growth/biofilm, A600, 12 h; higher = more signal.
Experiment [6] in a line: S. cerevisiae RM11-1a growth modifiers, primary screen, strain RM11-1a, OD600, basal, 24 h (AID 1177).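 Note: cultures grown under basal conditions with no added stressor; test concentration not given here.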 As to conditions: OD600, 24 h, higher = more signal, called active from +8 up or from −8 down.
Experiment [7] can be described thus: E. coli acrAB mutant growth effects, primary screen, E. coli filamentation inducers, strain DRC39, OD650, 24 h (AID 1178).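 Note: growth measured as culture turbidity by optical density at 650 nm; test concentration not given here.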 As to conditions: higher = more signal, called active from +8 up or from −8 down.
Experiment [8] in a line: E. coli acrAB mutant growth effects, primary screen, E. coli filamentation inducers, strain DRC39, OD650, 48 h (AID 1179).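 Note: screen aims at cell division blockers that make cells filament.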 As to conditions: E. coli DRC39 delta-acrAB growth, higher = more signal, called active from +8 up or from −8 down.
The nature of experiment [9]: RPMI8226 myeloma cell viability, profiling panel, resazurin fluorescence, basal, 24 h, PK04 Diversity Set (AID 1180).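 Note: RPMI8826 multiple myeloma cell line at 5000 cells per well; test concentration not given here.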 As to conditions: higher = more signal.
Experiment [10] deals with E3 ubiquitin-protein ligase XIAP (Homo sapiens) (UniProt P98170). The experiment in a line: XIAP binders, primary screen, biophysical, small-molecule microarray, fluorescence 635 nm (AID 1181).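 Note: score merges 667 nm emission and signal to noise over triplicate slides.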 As to conditions: small-molecule microarray binding, higher = more signal.
E3 ubiquitin-protein ligase XIAP (Homo sapiens), sequence (P98170 whole entry, looked up): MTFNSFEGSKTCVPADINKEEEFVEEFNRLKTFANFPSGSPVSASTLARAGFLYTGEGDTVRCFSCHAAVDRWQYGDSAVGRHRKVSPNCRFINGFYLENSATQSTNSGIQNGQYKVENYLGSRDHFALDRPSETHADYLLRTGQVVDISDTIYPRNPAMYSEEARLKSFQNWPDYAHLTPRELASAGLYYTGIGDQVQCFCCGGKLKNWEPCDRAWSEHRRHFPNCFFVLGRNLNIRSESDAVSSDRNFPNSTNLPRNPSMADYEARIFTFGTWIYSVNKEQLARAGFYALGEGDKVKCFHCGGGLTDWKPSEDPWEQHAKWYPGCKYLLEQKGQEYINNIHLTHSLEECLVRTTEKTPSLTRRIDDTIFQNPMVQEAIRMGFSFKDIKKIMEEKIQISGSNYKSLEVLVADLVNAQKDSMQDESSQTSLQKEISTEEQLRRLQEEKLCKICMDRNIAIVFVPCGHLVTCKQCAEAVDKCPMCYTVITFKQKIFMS

For `CCCCCCCCCCC(O)C1C=CC2C(=O)NC(=O)C2N1Nc1ccc(Cl)cc1Cl` (stereo not given), the z-score in experiment [1] was -2.55; in experiment [2], -1.08 (inactive); in experiment [3], -1.76 (inactive); in experiment [5], 0.201 (inactive); in experiment [6], 1.69 (inactive); in [7], -0.801 (inactive). Also, the z-score in experiment [8] is -1.27 (inactive); in experiment [9], -1.51. For the same molecule, the composite z-score in experiment [4] was 0.762 (inactive); in experiment [10], -0.102.
For `C=C(CCCC)/C(=C/C[C@H](OC(C)=O)c1ccc(OCCO)cc1)c1cnc2ccccc2c1`, the z-score in experiment [1] was 0.846; in [2] it was -0.0576 (inactive); in experiment [3] it was -1.42 (inactive); in experiment [5], 0.403 (inactive); in [6], -0.476 (inactive); in experiment [7] it was 0.187 (inactive). For the same molecule, the z-score in [8] is 0.225 (inactive); in experiment [9], 0.228. Moreover, the composite z-score in experiment [4] is -3.75 (inactive); in experiment [10], -0.312.
On to `COCCCNC(=O)[C@@]1(Cc2ccccc2CN=[N+]=[N-])N=C(c2ccc(OCCCO)cc2)O[C@H]1c1ccccc1CN=[N+]=[N-]`, for which the z-score is 0.122 in [1]; -1.03 (inactive) in experiment [2]; -1.92 (inactive) in experiment [3]; 0.218 (inactive) in experiment [5]; -0.016 (inactive) in experiment [6]; 2.15 (inactive) in experiment [7]. The results for the z-score in [8] and in experiment [9] were 0.707 (inactive) and -4.14, respectively. For the same molecule, the composite z-score is 1.06 (inactive) in experiment [4] and 0.244 in experiment [10].
On to `O=C(CS)NCCCCCNC(=O)[C@@H]1C[C@@H]2C(=O)NCC(=O)N2[C@@H]1c1ccc(O)cc1`, for which the z-score in experiment [1] was -0.701; in experiment [2] it was 0.272 (inactive); in experiment [3] it was -1.06 (inactive); in experiment [5], 1.5 (inactive); in experiment [6], -0.0231 (inactive); in experiment [7], -0.401 (inactive). The z-score is -1.04 (inactive) in experiment [8] and -0.492 in experiment [9]. For the same molecule, the composite z-score in experiment [4] is 0.424 (inactive); in experiment [10], -0.0536.
With `CCOC(=O)[C@H]1C/C=C/C[C@H](C(=O)OCC)C(=O)O[C@H]2[C@@H](OC)O[C@H](CO)[C@@H](OC(=O)c3ccc(Br)cc3)[C@@H]2OC1=O`, the z-score was -0.349 in experiment [1]; -0.775 (inactive) in [2]; -1.77 (inactive) in experiment [3]; 0.787 (inactive) in experiment [5]; 0.807 (inactive) in experiment [6]; 0.612 (inactive) in [7]. Moreover, the z-score in experiment [8] was 0.485 (inactive); in [9], -2.49. Moreover, the figures for the composite z-score in experiment [4] and in experiment [10] were -1.88 (inactive) and -0.283, respectively.
Take `O=c1cccc(-c2ccccc2Cl)o1`: the z-score was -0.611 in [1]; -2.25 (inactive) in [2]; -0.111 (inactive) in [3]; -0.0043 (inactive) in experiment [5]; -0.234 (inactive) in experiment [6]; -0.366 (inactive) in experiment [7]. Further, the z-score was -0.608 (inactive) in experiment [8] and -0.698 in experiment [9]. The composite z-score in experiment [4] is -0.316 (inactive); in experiment [10], -0.0999.
With `CC(c1ccccc1)C(O)C1C=CC2C(=O)N(C)C(=O)C2N1NC(=O)OC(C)(C)C` (stereo not given), the z-score is -0.67 in experiment [1]; -0.424 (inactive) in experiment [2]; -0.267 (inactive) in experiment [3]; 0.903 (inactive) in experiment [5]; 0.732 (inactive) in experiment [6]; -0.182 (inactive) in experiment [7]. Besides, the z-score in experiment [8] is -0.339 (inactive); in [9], 0.15. In addition, the composite z-score was -0.14 (inactive) in experiment [4] and 0.184 in experiment [10].
On to `C=CC[C@]1(C(N)=O)COC(c2ccc(OCCCO)cc2)=N1`, for which the z-score in experiment [1] was 1.4; in experiment [2], 0.412 (inactive); in [3], -0.801 (inactive); in [5], -0.814 (inactive); in experiment [6], 0.75 (inactive); in experiment [7], 1.12 (inactive). The figures for the z-score in experiment [8] and in experiment [9] were 1.83 (inactive) and 0.679, respectively. Moreover, the composite z-score in experiment [4] is 0.94 (inactive); in [10], -0.095.
In the case of `C=CCOC(=O)[C@H]1[C@@H]2C(=O)O[C@@H](c3ccccc3)[C@@H](c3ccccc3)N2[C@@H](c2ccc(OCCOC(=O)[C@H]3C[C@H]4C(=O)N[C@@H](CCCCN(C)C)C(=O)N4[C@H]3c3cccc(OCCO)c3)cc2)[C@]12C(=O)Nc1ccc(I)cc12`, the z-score was -0.0574 in experiment [1]; 0.626 (inactive) in [2]; -0.865 (inactive) in experiment [3]; 0.808 (inactive) in experiment [5]; 1.75 (inactive) in experiment [6]; -0.548 (inactive) in experiment [7]. In addition, the z-score in experiment [8] was -1.02 (inactive); in [9] it was -0.316. Besides, the composite z-score in experiment [4] is 1.71 (inactive); in experiment [10] it was 0.194.
`CCCCC(=C=CC[C@H](O)c1cccc(OCCO)c1)C[C@H](O)c1ccccn1`: the z-score was 1.7 in [1]; -1.1 (inactive) in [2]; 1.03 (inactive) in experiment [3]; -0.235 (inactive) in [5]; -1.49 (inactive) in [6]; 1.58 (inactive) in experiment [7]. The z-score in experiment [8] is 1.58 (inactive); in experiment [9], 1.83. The composite z-score in experiment [4] was -2.69 (inactive); in [10], -0.188.
For `CCOC(=O)C1=CC[C@H]2C(=O)N(c3ccccc3)C(=O)[C@@H]12`, the z-score is 0.119 in experiment [1]; 0.206 (inactive) in [2]; -0.811 (inactive) in experiment [3]; -0.417 (inactive) in [5]; -0.337 (inactive) in experiment [6]; -0.809 (inactive) in experiment [7]. For the same molecule, the z-score in [8] was -1.17 (inactive); in experiment [9], -0.0357. The composite z-score in experiment [4] is 0.494 (inactive); in experiment [10], 0.154.
Turning to `O=C1NC(=O)C2C1C=CC(C(O)c1ccc(I)cc1)N2Nc1ccccn1` (stereo not given), the z-score in [1] is -1.45; in experiment [2] it was -0.27 (inactive); in experiment [3] it was -0.766 (inactive); in [5], 1.48 (inactive); in experiment [6], 0.275 (inactive); in experiment [7] it was -0.062 (inactive). Moreover, the z-score in experiment [8] is -0.495 (inactive); in experiment [9], -1.01. In addition, the composite z-score was 0.309 (inactive) in experiment [4] and 0.189 in experiment [10].
As for `NC(=O)NCC#Cc1ccc2c(c1)[C@]1(C(=O)N2)[C@H](C(=O)O)[C@H]2C(=O)O[C@H](c3ccccc3)[C@H](c3ccccc3)N2[C@@H]1c1ccc(O)cc1`, the z-score in experiment [1] is 0.891; in [2], -0.0841 (inactive); in experiment [3] it was 0.587 (inactive); in experiment [5] it was 0.393 (inactive); in [6], 0.0591 (inactive); in experiment [7], -0.131 (inactive). Also, the z-score is -0.0796 (inactive) in experiment [8] and 0.902 in experiment [9]. The composite z-score was -1.63 (inactive) in [4] and 0.0043 in experiment [10].

For the origin of these results see PubChem BioAssay.
